“And” between values parts separate entries of the source, which are not always exact repeats. Identical values can stand only once. Screen size: about 350,000 compounds; about 1,600 (0.46%) were called active. This is one part of a sample in which actives are shown more often than they occur.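 How the source made its calls: active means every replicate reaching a set inhibition limit, whatever the replicate mean (cut at about 25% in these data); inconclusive means mean inhibition reaches that limit but some replicates miss it; inactive means the rest.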
biological target: Protein AF-9 (Homo sapiens) (UniProt P42568); experiment: MLL-AF4/AF9 protein interaction blockers – biochemical, AlphaScreen, biotin-AF4 peptide, FLAG-AF9, single point, primary screen (AID 651704); conditions: biotin-AF4 peptide binding to FLAG-AF9, at 10 µM, stronger effect = higher value;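 further: 0% = plate neutral control median and 100% = total signal loss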
Sequence (P42568 whole entry, looked up): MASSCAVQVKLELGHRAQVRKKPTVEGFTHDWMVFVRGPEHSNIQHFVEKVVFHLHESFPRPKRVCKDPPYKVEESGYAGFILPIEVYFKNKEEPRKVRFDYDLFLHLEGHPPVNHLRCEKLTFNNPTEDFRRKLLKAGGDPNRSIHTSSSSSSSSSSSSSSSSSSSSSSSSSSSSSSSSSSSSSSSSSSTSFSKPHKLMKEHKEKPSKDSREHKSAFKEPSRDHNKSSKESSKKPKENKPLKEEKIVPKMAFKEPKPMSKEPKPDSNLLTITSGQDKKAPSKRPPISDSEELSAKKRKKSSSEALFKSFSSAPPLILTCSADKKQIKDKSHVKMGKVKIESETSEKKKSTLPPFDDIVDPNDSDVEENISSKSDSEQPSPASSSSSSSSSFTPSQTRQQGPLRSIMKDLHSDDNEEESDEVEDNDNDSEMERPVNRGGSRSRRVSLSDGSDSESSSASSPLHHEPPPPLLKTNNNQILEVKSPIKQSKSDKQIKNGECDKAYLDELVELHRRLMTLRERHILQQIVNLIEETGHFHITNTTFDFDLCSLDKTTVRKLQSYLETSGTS

inhibition, inactive:
N#C[C@@H]1[C@H](c2ccccc2-c2cccc(F)c2)[C@@H](CO)N1C(=O)CN1CCOCC1 -3.02%
O=C(NC1CCCCC1)N1CC2(C1)[C@@H](c1ccccc1)[C@@H](CO)N2CC1CCOCC1 -1.54%
CCCNC(=O)N1CCC2(CC1)CN(Cc1ccccc1)[C@H](CO)c1[nH]c3cc(OC)ccc3c12 1.99%
O=C(c1ccccn1)N1CC2(C1)[C@H](c1ccccc1)[C@H](CO)N2C(=O)C1CCCC1 -1.83%
CC(=O)c1c(N2CCOCC2)nc(=S)n(-c2cc(C)ccc2C)c1C 11.8%
COc1cc(/C=C/C(=O)OCC(=O)c2ccccc2)cc(OC)c1OC 4.16%
CN(C)c1ccc(C2N(C)C(=O)c3ccccc3N2C)cc1 (centres undefined) 2.23%
CCCC#Cc1ccc([C@H]2[C@@H](CO)N3C(=O)CN(C(=O)c4ccncc4)C[C@@H]23)cc1 -4.03%
CC=Cc1ccc2n(c1=O)C[C@H]1[C@H](CO)[C@@H](C(=O)NC3CCCC3)[C@@H]2N1C(=O)c1cnccn1 (mixture of isomers) -3.71%
C[C@@H]1CN([C@@H](C)CO)C(=O)c2cc(N(C)C)ccc2O[C@@H](C)CCCCO[C@H]1CN(C)Cc1ccncc1 -1.22%
COc1ccc([N+](=O)[O-])cc1N(CC(=O)Nc1ccccc1C(=O)N1CCOCC1)S(C)(=O)=O 1.49%
C=CCOC(=O)[C@H]1[C@@H]2C(=O)O[C@@H](c3ccccc3)[C@@H](c3ccccc3)N2[C@@H](c2ccc(OCCOC(=O)[C@H]3C[C@H]4C(=O)NCC(=O)N4[C@H]3c3ccc(O)cc3)cc2)[C@]12C(=O)Nc1ccccc12 0.736%
COc1ccc(C#Cc2ccc([C@@H]3[C@@H](CO)N4C(=O)CN(C(=O)c5ccc(F)cc5)C[C@@H]34)cc2)cc1 -3.35%
CCC(=O)N1CC2(C1)[C@@H](c1ccc(-c3ccc(C#N)cc3)cc1)[C@H](CO)N2C(C)=O -2.76%
CO[C@H]1CN(C)C(=O)c2cc(NS(=O)(=O)CC(F)(F)F)ccc2OC[C@H](C)N(C(=O)c2ccc3c(c2)OCO3)C[C@H]1C -1.49%
Cc1ccccc1C(=O)N1CCN(c2ccc(NC(=O)c3cccs3)cc2)CC1 0.817%
COc1ccc(N2CCN(S(=O)(=O)c3ccc4c(c3)N(C(C)=O)CCO4)CC2)cc1 1.85%
COc1ccc2c3c(n(C)c2c1)[C@@H](CO)N(C(C)=O)CC31CCN(Cc2nccs2)CC1 3.54%
CN1CCN(C(=O)C[C@H]2C[C@@H]3c4cc(NC(=O)Nc5ccc(C(F)(F)F)cc5)ccc4O[C@@H]3[C@H](CO)O2)CC1 6.81%
COc1ccc2c3c(n(C)c2c1)[C@H](CO)N(C(C)=O)CC31CN(C(=O)c2cnccn2)C1 -3.28%
O=C(C[C@@H]1CC[C@H]2[C@@H](COC[C@H](O)CN2S(=O)(=O)c2ccccc2)O1)NCCN1CCCC1 -0.246%
Cn1cnc(S(=O)(=O)NC[C@@H]2CC[C@@H]3[C@@H](CN3Cc3nccs3)O2)c1 -5.79%
Cc1ccc2c(c1)C1CN(C)CCC1N2S(=O)(=O)c1cccc(F)c1 (centres undefined) 4.04%
CN(C)C(=O)c1cccc(-c2cnc3c(NC=O)cc(-c4ccc(F)cc4)cn23)c1 3.38%
N#C[C@@H]1[C@H](c2ccccc2-c2cccc(F)c2)[C@@H](CO)N1C(=O)C1CCCC1 -0.992%
Cc1ccc(S(=O)(=O)N2CCCCC2)cc1NC(=O)c1cccnc1 2.47%
Cc1ccc(S(=O)(=O)Nc2ccc3c(c2)C(=O)N([C@H](C)CO)C[C@@H](C)[C@@H](CN(C)C(=O)CCC(F)(F)F)OCCCC[C@@H](C)O3)cc1 -0.265%
C[C@@H]1CCCCO[C@H](CN(C)S(=O)(=O)c2cn(C)cn2)[C@@H](C)CN([C@@H](C)CO)C(=O)c2cc(NC(=O)CCC(F)(F)F)ccc2O1 -0.444%
COc1ccccc1-c1cc(NC(C)=O)c2ncc(-c3ccc(F)cc3)n2c1 -6.86%
Cc1cc2oc(=O)cc(CN3CCN(Cc4ccccc4)CC3)c2cc1C 2.48%
COc1ccccc1-c1cnc2c(c1)C(=O)N([C@H](C)CO)C[C@H](C)[C@@H](CN(C)CC1CCOCC1)O2 -1.31%
COc1ccc(NS(=O)(=O)c2cc(NC(=O)C3CCCCC3)ccc2N2CCOCC2)cc1 1.75%
CC(=O)c1ccc(OCC(O)CN2CCN(S(=O)(=O)c3cccc(Br)c3)CC2)cc1 (centres undefined) 0.541%
CCNC(=O)C[C@H]1CC[C@@H](NC(=O)C2CCOCC2)[C@@H](CO)O1 1.25%
COc1ccccc1NC(=O)Nc1ccc2c(c1)OC[C@H](C)NC[C@H](C)[C@@H](OC)CN(C)C2=O 1.19%
COc1ccccc1NC(=O)N(C)C[C@@H]1Oc2ncc(C#CCC(C)C)cc2C(=O)N([C@@H](C)CO)C[C@@H]1C -1.7%
CCC(=O)N1[C@@H](CO)[C@@H](c2ccccc2)C12CN(C(=O)c1cnccn1)C2 -4.68%
CN(C)C(=O)C[C@H]1C=C[C@@H](NC(=O)c2ccc(F)cc2)[C@@H](CO)O1 -2.41%
CCN(CC)c1ccc(/C=N/NC(=O)c2cnccn2)c(O)c1 -1.45%
COCC#Cc1ccc2c(c1)O[C@@H](CN(C)Cc1ccccn1)[C@@H](C)CN([C@@H](C)CO)S2(=O)=O -4.38%
COCC#Cc1ccc([C@@H]2[C@@H](CO)N3C(=O)CN(C(=O)C4CCOCC4)C[C@@H]23)cc1 -0.906%
O=C(c1cccc(F)c1)N1CC[C@@H]2[C@H](CO)Nc3ccc(C#Cc4ccccc4)cc3[C@@H]21 -0.355%
Cc1cc(C)nc(N/N=C/c2c(CO)cnc(C)c2O)n1 -5.08%
Cc1cc(=O)n2nc(N3CCCC(C(=O)NCc4cccc(Cl)c4)C3)sc2n1 (centres undefined) 2.52%
Nc1ccc(C(=O)Nc2ccccc2N)cc1 -0.363%
C[C@@H]1CN([C@@H](C)CO)C(=O)CCCn2nncc2CO[C@H]1CN(C)C(=O)CCCN(C)C -5.71%
COC(=O)[C@H]1[C@H]2C[C@H]3c4[nH]c5ccccc5c4CCN3C[C@@H]2CC[C@@H]1O 10.9% and 1.82%
COc1ccc(-n2nnnc2SCC(=O)c2ccc(OC)c(OC)c2)cc1 -42.4%
CN1CCN(CCNC(=O)Nc2ccc([N+](=O)[O-])cc2)CC1 -2.1%
Cc1cccc(S(=O)(=O)N2CCCCN3[C@@H](CO)[C@H](c4ccc(-c5cccnc5)cc4)[C@@H]3C2)c1 -0.659%
O=C(CN(c1ccccc1)S(=O)(=O)c1ccc(Cl)cc1)Nc1ccccc1C(=O)N1CCCC1 0.298%
COc1cccc2sc3cc(NCC[C@@H]4CCCN4C)ccc3c(=O)c12 3.58%
C/C=C/c1ccc([C@@H]2[C@H](CO)N(CC3CCCC3)C23CN(C(=O)CC2CC2)C3)cc1 5.28%
COc1cc(CN2CC3(CN(S(=O)(=O)c4cn(C)cn4)C3)c3c(n(C)c4cc(OC)ccc34)[C@H]2CO)cc(OC)c1 12.6%
COCCNC(=O)C[C@@H]1C[C@@H]2c3cc(NS(=O)(=O)c4ccccc4)ccc3O[C@@H]2[C@H](CO)O1 -1.39%
Cc1ccc(S(=O)(=O)N2CCN(C(=O)N3CCOCC3)CC2)c(C)c1 -6.49%
CC(C)(C)[S@](=O)N1Cc2cc(C(=O)N[C@@H]3CCN(Cc4ccccc4)C3)nc(-c3cccc(-c4ccncc4)c3)c2[C@@H]1CCO 4.53%
O=C(NCCc1ccc(C(F)(F)F)cc1)c1ccc2c(c1)OCO2 -0.679%
C[C@H]1CN([C@@H](C)CO)C(=O)c2cc(-c3ccc(C#N)cc3)cnc2O[C@@H]1CN(C)Cc1ccncc1 -0.44%

inhibition, active:
Oc1c(CN2CCN(c3ccc(F)cc3)CC2)cc(Cl)c2cccnc12 41.3%
CN(Cc1ccccc1F)c1cc2c(c3c1ccn3C)C1CCC2O1 (centres undefined) 28.6%
COC(=O)c1c(C)oc(C)c1S(=O)(=O)NCc1ccc(Cl)cc1 28.9%
C[C@H]1CN([C@@H](C)CO)C(=O)c2c(c3ccccc3n2C)-c2ccccc2CO[C@@H]1CN(C)Cc1ccc2c(c1)OCCN2C 34.3%
CN(C)CCNC(=O)c1cccc(-c2cnc3c(NC=O)cc(-c4cccc(C(F)(F)F)c4)cn23)c1 37.1%
COc1ccc2c(c1)c(=Cc1ccc(N(C)C)cc1)c1cc(-c3ccccc3)[n+](C)n12 67.9%
COc1ccc(N2CCN(C3CCCCC3NS(=O)(=O)c3ccccc3)CC2)cc1 (centres undefined) 36.3%
CCCCNC(=O)CN1C(=O)NC(Cc2ccccc2)(Cc2ccccc2)C1=O 51%
C/C(=N\NS(=O)(=O)c1ccc(Cl)cc1)c1ccc(NC(=O)c2ccco2)cc1 26.4%
CC(=O)Nc1cc(-c2ccc(N3CCN(C)CC3)cc2)cn2c(-c3ccc(F)cc3)cnc12 26.2%
O=C(N/N=C/c1sc(N2CCCCC2)nc1-c1cccs1)c1cccnc1 26.1%
COCCNC(=O)C1CCN(C(=O)C2CC(=O)N(c3ccc(C)cc3)C2)CC1 (centres undefined) 50.4%
C=Cn1cc[n+](CC(=O)c2ccc(OC)c(OC)c2)c1 28.8%
COc1cccc2c1C(=O)c1c(O)c3c(c(O)c1C2=O)CC(O)(C(C)=NNC(=O)c1ccc(Cl)c(Cl)c1)CC3OC1CC(N)C(O)C(C)O1 (centres undefined) 33.8%
Cc1ccc(Nc2ccccc2N)cc1 49%

From PubChem BioAssay AID651704 (Broad Institute, 2012)
